Screening data (PubChem BioAssay)
This is a sample that favours compounds with a hit; in the whole collection about 4.1% have one here.
DAX1 inh-1 = DAX1 (NR0B1) inhibitors on StAR promoter, primary screen, cell-based, luminescence, SF-1 (NR5A1), full-length DAX-1. 1.1% of 370,000 active. HEK293T StAR-luciferase reporter, SF-1/DAX-1 repression relief. inhibition, % at 6.8 µM;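 active = inhibition above the mean over all tested compounds plus 3 SD, cut at about 3.6% in these data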;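 note: higher inhibition means more luminescence from relief of DAX-1 repression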
hgDAF12 agonist = H. glycines DAF-12 receptor agonists, primary screen, cell-based, luminescence, HEK293, GAL4 fusion, UAS-luciferase | 1.8% of 370,000 active | activation, % at 6.8 µM | HEK293 GAL4-hgDAF12 UAS-luciferase reporter, agonist luminescence; normalized to butyrate control;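 active = activation above a cutoff set at the mean of all screened compounds plus 3 SD, cut at about 10% in these data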
hcDAF12 agonist = H. contortus DAF-12 nuclear receptor activators, primary screen, cell-based, luminescence, HEK293, lit1-tk-luc reporter; AID 652067, 2013; HEK293 hcDAF-12 lit1-tk-luc reporter; 0% DMSO, 100% Δ7-dafachronic acid; activation, % at 6.8 µM; 1.4% of 370,000 active;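 active = activation above the mean of all tested compounds plus 3 SD, cut at about 5.5% in these data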
ssDAF12 agonist = S. stercoralis DAF-12 nuclear receptor activators, primary screen, cell-based, luminescence, HEK293, GRIP1 co-expression, lit1-tk-luc | activation, % at 6.8 µM | 1% of 370,000 active | HEK293 ssDAF-12/GRIP1 lit1-tk-luc reporter; % of 3 µM dafachronic acid response | AID 652126, 2013 | Nuclear hormone receptor DAF-12 (Strongyloides stercoralis);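 active = activation above the mean over all tested compounds plus 3 SD, cut at about 0.9% in these data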
DAX1 inh-2 = DAX1 (NR0B1) inhibitors, primary screen, cell-based, HEK293, Gal4-DAX1, luciferase luminescence; AID 504766, 2011; 0.99% of 340,000 active; HEK293 Gal4-DAX1 luciferase reporter; inhibition, % at 6.75 µM;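 active = inhibition above the mean over all tested compounds plus 3 SD, cut at about 4.2% in these data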;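 note: inhibition shows as a rise in luminescence from relieved DAX1 repression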
Target sequence (P51843 207-470 limits assumed): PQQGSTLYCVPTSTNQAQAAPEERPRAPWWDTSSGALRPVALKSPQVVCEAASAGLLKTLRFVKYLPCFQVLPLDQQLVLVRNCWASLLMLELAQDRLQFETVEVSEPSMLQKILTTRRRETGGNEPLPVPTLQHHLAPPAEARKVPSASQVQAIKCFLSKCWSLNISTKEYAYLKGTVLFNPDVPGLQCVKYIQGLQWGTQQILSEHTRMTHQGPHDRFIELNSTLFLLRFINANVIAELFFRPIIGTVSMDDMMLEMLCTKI
DAX1 inh confirm = DAX1 (NR0B1) inhibitors relieving SF-1 repression, confirmation, cell-based, luminescence, HEK293T, full-length DAX-1, SF-1 activated StAR promoter; HEK293T StAR-promoter luciferase reporter, SF-1/DAX-1 repression; 87% of 2,400 active; shares compounds with DAX1 inh-1; inhibition, % at 6.8 µM;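 active = inhibition above the average of every tested compound plus 3 SD, cut at about 3.8% in these data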
SF1 mutant ctr = StAR reporter signal changes without DAX1, counter-screen for DAX1 inhibitor project, cell-based, luminescence, AF-2 mutant SF-1, transactivation; shares compounds with DAX1 inh-1; HEK293 StAR-luciferase, SF-1 AF2 mutant; inhibition, % at 6.8 µM; 78% of 2,400 active; AID 652136, 2013;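 active = inhibition above the mean of all tested compounds plus 3 SD, cut at about 3% in these data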
Large screens that a line does not name were inactive (follow-up assays come after a bar, where shown).

CC[C@H](NC(=O)CC[C@H]1O[C@@H](n2cnc3c(NC(=O)c4ccccc4)ncnc32)[C@H](O)[C@@H]1O)c1ccccc1	none (no result: DAX1 inh-2)
CCCCCCN1C[C@@H](O)[C@H](n2cc(COC(=O)c3ccccc3)nn2)C[C@@H]1c1ccccc1	DAX1 inh-1 4.6 | DAX1 inh confirm inactive | SF1 mutant ctr inactive
O=C(N/N=C/c1ccc2c(c1)OCO2)c1ccccn1	DAX1 inh-1 4.7 | DAX1 inh confirm 10.7 | SF1 mutant ctr inactive
O=c1[nH]c(N/N=C\c2ccc3c(c2)OCO3)nc2ccccc12	DAX1 inh-1 4.9, hgDAF12 agonist 13.1 | DAX1 inh confirm 6.5 | SF1 mutant ctr 3.3
O=Nc1ccccn1	none (no result: DAX1 inh-2)
C[C@@H]1CN([C@H](C)CO)S(=O)(=O)c2ccc(Br)cc2O[C@H]1CN(C)CC1CCOCC1	none (no result: DAX1 inh-2)
O=C(CC1OC(=O)c2ccccc21)Nc1cccc(S(=O)(=O)N2CCCCCC2)c1 (stereo unspecified)	none
O=C(CSc1n[nH]c(=O)n1C1CC1)Nc1ccccc1	DAX1 inh-1 11.3 | DAX1 inh confirm inactive | SF1 mutant ctr inactive
CCn1c(C)cc(C(=O)CN2C(=O)c3ccccc3S2(=O)=O)c1C	none
C=CCN1C(=O)[C@@H](CC(=O)NCCCOC)[C@]2(C(=O)OC)CCCCC=C12	none (no result: DAX1 inh-2)
CCOC(=O)C1=C(N)c2ccccc2CC1C1CCCC1 (stereo unspecified)	none
CC1CCN(C(=O)CNC(=O)c2ccc(Br)o2)CC1	DAX1 inh-1 4.9 | DAX1 inh confirm inactive | SF1 mutant ctr inactive
O=C(NCC(=O)N1CCCCC1)c1sc2ccccc2c1Cl	DAX1 inh-1 5.8 | DAX1 inh confirm 5.5 | SF1 mutant ctr 3.4
O=C(Nc1ccc(F)cc1F)c1ccc2ncsc2c1	DAX1 inh-1 4.9 | DAX1 inh confirm inactive | SF1 mutant ctr inactive
O=C(O)c1cccnc1Sc1ccccc1	none
C(=NNc1ccc2ccccc2n1)c1ccccn1	DAX1 inh-1 4.8, hgDAF12 agonist 11.4, hcDAF12 agonist 5.9 (no result: DAX1 inh-2) | DAX1 inh confirm inactive | SF1 mutant ctr inactive
O=C(CSc1nc2ccccc2[nH]1)NN=Cc1ccccc1C(=O)O	DAX1 inh-1 5.5, hcDAF12 agonist 5.9 (no result: DAX1 inh-2) | DAX1 inh confirm 12.0 | SF1 mutant ctr 7.8
Cc1ccc(NC(=O)CCCNC(=O)c2ccc(Cl)cc2)c(O)c1	DAX1 inh-1 5.3, hcDAF12 agonist 6.4 | DAX1 inh confirm 4.1 | SF1 mutant ctr 3.7
CCOC(=O)CC[C@@H]1CC[C@]2(CCCN(Cc3nccs3)C2)O1	none (no result: DAX1 inh-2)
O=C(COc1ccc(Br)cc1Cl)NC(=S)Nc1ccccn1	DAX1 inh-1 4.8, DAX1 inh-2 5.2 | DAX1 inh confirm 15.7 | SF1 mutant ctr 3.0
CCc1sc(C(=O)Nc2ccc3c(c2)OCO3)cc1C	DAX1 inh-1 7.6, hgDAF12 agonist 10.8 | DAX1 inh confirm 9.3 | SF1 mutant ctr 6.5
COc1ccc(C(=O)Nc2ccccc2C(=O)Nc2cc(C)ccn2)cc1	none
O=C1CCC2(CCCCC2)N1CCCO	none (no result: DAX1 inh-2)
CSc1cccc(NC(=O)c2nnn(Cc3ccccc3)c2N)c1	none
Cc1nnc(NC(=O)c2ccc3ccccc3c2)s1	DAX1 inh-1 5.4 | DAX1 inh confirm 10 | SF1 mutant ctr 5.4
O=C(O)c1cccc(N/N=C/c2cn(-c3ccccc3)nc2-c2cccs2)c1	DAX1 inh-1 6.4 | DAX1 inh confirm 17.9 | SF1 mutant ctr 9.2
O=C(CCNC(=O)N1CC(=O)Nc2ccccc21)NCc1ccc(F)cc1	DAX1 inh-1 6.0 | DAX1 inh confirm 5.3 | SF1 mutant ctr 3.3
Cc1cc(C(=O)Nc2ccc3c(c2)OCO3)no1	DAX1 inh-1 7.8 | DAX1 inh confirm 9.1 | SF1 mutant ctr 7.5
Cc1ccc(-n2c(SCC(=O)Nc3ccc4c(c3)OCCO4)nnc2-c2ccccn2)cc1	none (no result: DAX1 inh-2)
Cc1cccnc1NC(=O)c1sc2ccccc2c1Cl	DAX1 inh-1 10.1, hgDAF12 agonist 13.2 | DAX1 inh confirm 11.3 | SF1 mutant ctr 5.3
COC(=O)CN1C(=O)CSc2ccc(S(=O)(=O)N3CCC(C)CC3)cc21	none (no result: DAX1 inh-2)
CC(C)c1nnc(NC(=O)c2ccc3ccccc3c2)s1	DAX1 inh-1 12, hgDAF12 agonist 13, hcDAF12 agonist 5.7 | DAX1 inh confirm 13 | SF1 mutant ctr 8.1
CCc1ccccc1Oc1nc(NCCOC)nc2cc(-c3ccccc3)sc12	none (no result: DAX1 inh-2)
COc1ccc(-n2c(SCc3nc4ccccc4[nH]3)nc3ccccc3c2=O)cc1	none (no result: DAX1 inh-2)
NC(=Nc1cccc(F)c1)NC(=O)OCc1ccccc1	DAX1 inh-1 5.2 (no result: DAX1 inh-2) | DAX1 inh confirm 5.2 | SF1 mutant ctr 3.6
CCc1ccc(/C=C(\Cl)c2nc3cc(Cl)ccc3c(=O)[nH]2)cc1	none
Cc1sc(=NC(=O)c2ccco2)n(C)c1-c1ccccc1	DAX1 inh-1 5.5 | DAX1 inh confirm 13.6 | SF1 mutant ctr 6.3
CNc1ncn(-c2c(C)cccc2C)c(=O)n1	none (no result: DAX1 inh-2)
c1ccc2nc(NN=C3CCCCC3)ccc2c1	DAX1 inh-1 4.5, hcDAF12 agonist 6.7, ssDAF12 agonist 1.8 | DAX1 inh confirm 7.4 | SF1 mutant ctr 3.1
COCc1cc(N2CCN(C(=O)OC(C)(C)C)C[C@H]2C)ccc1N1CCS(=O)(=O)CC1	none (no result: DAX1 inh-2)
COc1ccc(NC(=O)CN(c2c(C)cccc2C)S(C)(=O)=O)cc1	none
Nc1ccc(-c2nc3cc(N)ccc3s2)cc1	DAX1 inh-1 4.8, hgDAF12 agonist 20.9, hcDAF12 agonist 6.5, ssDAF12 agonist 1.0 | DAX1 inh confirm 11.0 | SF1 mutant ctr 4.2
C=CCCC1CN(Cc2ccc(OC)cc2)S(=O)(=O)c2c(cccc2N2CCCCC2)O1 (stereo unspecified)	none (no result: DAX1 inh-2)
